From PubChem BioAssay AID686978 (National Center for Advancing Translational Sciences (NCATS), 2013) come the findings set out here.

The campaign covered roughly 420,000 compounds. About 64,000 (15%) were called active. About 27% were inconclusive and are not listed. These entries were drawn from the full list. A number with no mark means an inactive call. Calls follow the shape of the dose curve; as a rule, active = well fitted inhibition curve with a large enough effect; inconclusive = small, poorly fitted or top-dose-only effect; inactive = flat fitted curve, though single readings scatter.
% is scaled to controls: 0 for no effect and ±100 for the full control effect; potency is read from the fitted curve at half-maximal effect.

A short description of this assay: qHTS for Inhibitors of human tyrosyl-DNA phosphodiesterase 1 (TDP1): qHTS in cells in absence of CPT. Also: nearly all actives have a fitted effect of over 55% in size. Conditions: DT40 Tdp1-/- hTDP1 cells, no CPT, ATP luminescence, 48 h; activity change, negative = growth inhibition: at 46.2 µM (top of the series). The source says: Human tyrosyl-DNA phosphodiesterase 1 (TDP1) is a novel repair gene, and we propose to use it as a new target for anticancer drug development. TDP1 is not an essential protein, but under treatment with topoisomerase I poison (camptothecin: CPT), TDP1 works as a critical factor for cell survival. To directly identify novel TDP1 inhibitors active in a cellular environment, we have knocked-out the Tdp1 gene in chicken DT40 cells (Tdp1-/-) and generated a complemented counterpart cells that contains a stable transfection of the human TDP1 gene (Tdp1-/-;hTDP1 cells). For the primary screen, Tdp1-/-;hTDP1 cells will be exposed to small molecules in the presence or absence of CPT, and their growth kinetics will be evaluated after 48 hours by measuring ATP activity. […] The hit compounds will then be evaluated in the presence or absence of CPT using Tdp1-/- cells. […] In tertiary assays, biochemical gel-based assays will be used to assess whether the hit compounds specifically target TDP1.
To this end, we have screened this cell line against the MLSMR in two primary screens. In one screen we add CPT and in the other we screen in the absence of CPT; this AID represents the screen where CPT was absent.
NIH Chemical Genomics Center [NCGC]
NIH Molecular Libraries Probe Centers Network [MLPCN]
Assay Submitter (PI): Yves Pommier, NCI
DT40-hTDP1 cells without 20 nM Camptothecin (add 20 microL of DMSO in 1 L of cell culture medium) were dispensed at 400 cells/5microL/well in tissue culture treated 1536-well white wall/solid bottom assay plates (Greiner Bio-One North America, NC, U.S.A.) using a Multidrop Combi 8 channel dispenser (Thermo Fisher, Waltham, MA, USA). 23 nL compounds and controls were transferred using the pin tool (Kalypsys, San Diego, CA, USA) to the assay plates. The assay plates were then incubated at 37 masculineC for a minimum 48 hr. Three microL of Cell Titer Glo solution was added to the plates and incubated at RT in dark for 30 min. Luminescence was read using ViewLux (Perkin Elmer) with 1 sec exposure slow speed, high gain and 2x binning.
A general note: Quantitative high-throughput screening tests each substance at several concentrations.
For `O=C(CCN1C(=O)[C@H]2CC=CC[C@H]2C1=O)NCc1nc(-c2ccccc2)no1`, the “activity change, negative = growth inhibition” value was -1.52%. Turning to `COC(=O)C1=C(C)N(c2ccc(C)cc2)/C(=C/c2ccc(O)cc2)C1=O`, the Potency was 20.6 µM (active).

With `O=C(Nc1ccccc1C(=O)N1CCCCC1)c1ccco1`, the “activity change, negative = growth inhibition” value was -1.83%.

Turning to `Cn1c(=O)n(C)c2cc(NS(=O)(=O)c3ccc(F)cc3)ccc21`, the “activity change, negative = growth inhibition” value was -75.4%. Consider `O=S(=O)(NCc1ccccc1)c1ccc(S(=O)(=O)N2CCCC2)cc1`, for which the “activity change, negative = growth inhibition” value was -20.5%. On to `Cc1noc(C)c1COc1ccc2ccc(=O)oc2c1`, for which the “activity change, negative = growth inhibition” value was 1.31%.

`CCCOC(=O)c1[nH]c2c(c1C)C(=O)CC(c1cccs1)C2` (configuration not stated): the Potency is 0.58 µM (active).

As to `Cc1ccccc1-c1nc(SCC(=O)N(C)c2ccccc2)c2c(=O)n(C)c(=O)n(C)c2n1`, the Potency is 9.2 µM (active). Consider `O=C(CC1SC(N2CCCC2)=NC1=O)Nc1ccc(C(=O)NCCc2ccc(F)cc2)cc1` (configuration not stated), for which the “activity change, negative = growth inhibition” value is -12.2%. For the compound `O=C(COC(=O)c1ncc(Cl)c(Cl)c1Cl)NNC(=O)c1ccccc1`, the “activity change, negative = growth inhibition” value is -13.8%. On to `CN1/C(=c2/s/c(=C3/C(=O)N(c4ccccc4)NC3=Nc3ccccc3)n(C)c2=O)C(C)(C)c2ccccc21`, for which the Potency was 11.6 µM (active). Take `O=C(NCCN1CCOCC1)c1cc(-c2cccs2)nc2ccccc12`: the “activity change, negative = growth inhibition” value is -17.6%. Regarding `Cc1c(NC(=O)CCCOc2ccccc2)cccc1[N+](=O)[O-]`, the “activity change, negative = growth inhibition” value was -19.6%.

For the compound `CC(C)C(OC(=O)c1cccs1)C(=O)NC1CCCCC1` (configuration not stated), the “activity change, negative = growth inhibition” value was -21.2%. Consider `CCOC(=O)c1c(NC(=O)CN2C(=O)NC3(CCC(C)CC3)C2=O)sc(C)c1CC` (configuration not stated), for which the Potency result is “inactive”. In the case of `CCN(CCCNC(=O)c1c(C)oc2ncn(CC(C)C)c(=O)c12)Cc1ccccc1`, the “activity change, negative = growth inhibition” value is -17.9%. On to `Cc1cccc(NC(=O)/C=C/c2ccc3c(c2)OCO3)n1`, for which the Potency is 18.4 µM (active). On to `CCOc1ccc(C(CC(=O)O)NC(=O)C23CC4CC(CC(C4)C2)C3)cc1OC` (configuration not stated), for which the “activity change, negative = growth inhibition” value was -12.7%. The same measure, in the same setting: as for `Cc1ccc(S(=O)(=O)/N=S(\C)C(C)C)cc1` (configuration not stated), the figure is -14.2%. Regarding `Cc1ccc(CS(=O)(=O)CCC(=O)NC2CC2)cc1`, the “activity change, negative = growth inhibition” value was -0.142%. As to `C=CCC[C@@H](CCCCC)OC(=O)/C=C/[C@@H](O)[C@H](O)C[C@H](O)CC=C`, the Potency is 18.4 µM (active).

For the compound `O=C(NC1CC2CCCC(C1)N2C(=O)N1CCCCC1)C1CCCCC1` (configuration not stated), the “activity change, negative = growth inhibition” value was -8.22%.

For `O=C(NCCCNC(=O)c1ccccc1Cl)c1cnccn1`, the “activity change, negative = growth inhibition” value was -2.14%. For `CCN(CC(=O)Nc1ccc(OC)cc1)C(=O)c1ccc(=O)n(Cc2ccccc2)n1`, the “activity change, negative = growth inhibition” value was -9.51%. The same measure, in the same setting: as for `CN(Cc1ccc(F)cc1)C(=O)CN1C(=O)c2ccccc2S1(=O)=O`, the figure is -8.82%; as for `NS(=O)(=O)c1ccc2nc(NC(=O)CS(=O)(=O)c3ccc(F)cc3)sc2c1`, 1.93%. Take `N/C(=N\OS(=O)(=O)c1cccc([N+](=O)[O-])c1)c1ccncc1`: the “activity change, negative = growth inhibition” value was -5.45%. As for `CSc1ccccc1NC(=O)c1ccc2c(c1)CCN2S(C)(=O)=O`, the “activity change, negative = growth inhibition” value was -18.4%. On to `CC1(C(=O)NS(=O)(=O)c2cccc(OC(F)F)c2)CCN1C(=O)C1CC1` (configuration not stated), for which the Potency entry was “inactive”. With `COC(=O)c1ccc(CNC(=O)c2ccc3oc(C(C)C)nc3c2)cc1`, the “activity change, negative = growth inhibition” value was -23%.

In the case of `O=S(=O)(NCc1cccnc1)c1ccc(Cl)nc1`, the “activity change, negative = growth inhibition” value was -17.2%.

Take `O=C(CSc1nc2c(c(=O)[nH]1)CN(Cc1ccc(F)cc1)CC2)Nc1ccccc1Cl`: the “activity change, negative = growth inhibition” value is 0.998%. With `COc1ccc(C2C(C(=O)Nc3ccccc3OC)=C(C)Nc3nnnn32)c(OC)c1` (configuration not stated), the “activity change, negative = growth inhibition” value is -22.7%. In the case of `CC(OC(=O)CN1C(=O)C2CCCCC2C1=O)C(=O)Nc1ncc(Cl)cc1Cl` (configuration not stated), the “activity change, negative = growth inhibition” value is -9.52%. Regarding `O=P(O)(O)C(O)c1ccc2ccccc2c1` (configuration not stated), the “activity change, negative = growth inhibition” value is 8.08%. As to `CCOC(=O)c1oc2c(CN3CCN(C)CC3)c(O)ccc2c(=O)c1-c1ccc(Br)cc1`, the “activity change, negative = growth inhibition” value is -6.83%. `Cc1c(C(=O)N2CCCC2)c(S(=O)(=O)NCC(C)c2ccccc2)c(C)n1C` (configuration not stated): the “activity change, negative = growth inhibition” value is -3.35%. With `O=C(/C=C/c1ccco1)NC(=S)Nc1ccccc1Br`, the “activity change, negative = growth inhibition” value was -12.9%. `COc1ccc(CCNS(=O)(=O)c2cccc3cccnc23)cc1OC`: the “activity change, negative = growth inhibition” value is 5.97%. For the compound `CCC1Oc2ccc(Cl)cc2N(CC(=O)O)C1=O` (configuration not stated), the “activity change, negative = growth inhibition” value is -17.8%. On to `COc1ccc2c(CC(=O)OCC(=O)NC(N)=O)coc2c1`, for which the “activity change, negative = growth inhibition” value was 17.9%. In the case of `O=C(c1ccco1)N1CCN(C(=S)Nc2cc(F)cc(F)c2)CC1`, the “activity change, negative = growth inhibition” value is -3.94%. Consider `O=C(CSc1ncc(CO)n1Cc1ccc(F)cc1)NCc1ccco1`, for which the “activity change, negative = growth inhibition” value was -26%. For `Cc1nc2ccc(N)nc2nc1C`, the “activity change, negative = growth inhibition” value was 0.191%.

Regarding `Cc1cccc(CSc2nnc(NC(=O)CSc3nnc(C)s3)s2)c1`, the “activity change, negative = growth inhibition” value was -17%.

On to `CC(NCc1nc2ccccc2n1C)C12CC3CC(CC(C3)C1)C2` (configuration not stated), for which the Potency was 23.1 µM (active). In the case of `Cc1nc(C)c(C(=O)Nc2ccc(C)c(F)c2)o1`, the “activity change, negative = growth inhibition” value was -0.916%. For the compound `C=CCC[C@H](CCCCC)OC(=O)/C=C/[C@H](O)[C@@H](O)C[C@@H](O)CC=C`, the Potency was 14.6 µM (active). `C=C[C@](C)(O)CCC1C(=C)CCC2[C@@](C)(CO)CCC[C@@]12C` (some centres not stated): the Potency was 18.4 µM (active). Still for that read-out and setting: as for `CCOC(=O)[C@]12CCCC=C1N(CCC1=CCCCC1)C(=O)[C@H](CC(=O)NCCCOC)C2`, the figure is 20.6 µM (active). As for `CS(=O)(=O)N(CC(=O)NC1CCCC1)Cc1ccc(F)cc1`, the “activity change, negative = growth inhibition” value is -6.2%.

Regarding `CO[C@H]1O[C@@H]2O[C@@]3(C)CC[C@@H]4[C@@H](C)CC[C@@H]([C@H]1C)[C@@]24OO3`, the Potency was 0.891 µM (active).
